According to ChEMBL document CHEMBL4513216, “Probing the Open Global Health Chemical Diversity Library for Multistage-Active Starting Points for Next-Generation Antimalarials” (ACS Infect Dis, 2020):
The whole screen tested about 68,000 compounds, of which about 2,700 (4%) showed an effect of 50% or more. Shown is part of a subset that was picked to be rich in strong results.

System: Plasmodium berghei
Assay: Screen against P. berghei liver stage (PbLuc), transformed with Luciferase, at 2uM
Type: functional, HepG2
Settings: tested at 2 uM

Row | Structure (SMILES) | INHIBITION [%]
1 | CCn1c(CN2CCN(C(=O)C3CCC3)CC2)nc2c(F)cccc21 | 10.22
2 | Cn1cnc(S(=O)(=O)N2CC3(CCN(CC4CC4)C3)C2)c1 | 35.84
3 | O=C(CN1CCC(c2cccc(F)c2)C1)NCc1ccco1 (stereo unspecified) | 51.21
4 | O=C(c1cccc(S(=O)(=O)NCCc2nccs2)c1)N1CCOCC1 | 3.58
5 | CNC(=O)[C@@H]1C[C@H](N)CN1S(=O)(=O)c1cc(Cl)cc(Cl)c1O | 92.61
6 | COc1ccc(-c2nccnc2C2CCN(C(C)=O)CC2)cc1 | -30.31
7 | CC(C)NC(=O)NC(C)c1nc(-c2ccccc2)cs1 (stereo unspecified) | -22.08
8 | Cc1cnn(CC2CCCN2Cc2ncc(-c3ccc(F)cc3)o2)c1 (stereo unspecified) | 10.52
9 | CCc1nc(C2CCCN(C(=O)c3ccc(OC(C)C)nc3)C2)no1 (stereo unspecified) | 54.92
10 | CCc1ncncc1C(=O)N1CCCN(Cc2ccc(C)cc2)CC1 | -8.84
11 | Cc1cccc(C(=O)N2CCCCC2c2[nH]ncc2S(C)(=O)=O)c1 (stereo unspecified) | 52.69
12 | O=C(CN1CCC(c2cccc(F)c2)C1)NCC(F)(F)F (stereo unspecified) | 20.28
13 | CN1CCN(c2ncc3c(c2C(=O)O)CCN(C2CCOC2)C3)CC1 (stereo unspecified) | 21.28
14 | Cc1ccc(N2CC3(COCCN(Cc4ccncc4)C3)OCC2=O)s1 (stereo unspecified) | -37.34
15 | CCc1nc(CC(=O)NCC2(C(N)=O)CCOCC2)cs1 | 55.36
16 | Cc1ccc(Nc2nccc(C3CN(CC(N)=O)C3)n2)nc1 | 9.79
17 | CCn1cc(-c2cc(C(F)F)n3nc(CC(=O)O)nc3n2)cn1 | -20.05
18 | CCc1nc(-c2noc3ccc(C(=O)N(C)CCOC)cc23)co1 | 63.23
19 | O=C(c1cc(C2CC2)[nH]n1)N1CCN(Cc2ccsc2)CC1 | 44.43
20 | CC(NC(=O)Cn1cccn1)c1ccc2c(c1)OCCCO2 (stereo unspecified) | 51.21
21 | Cc1nc2ccccc2n1CCNCc1cccc(O)c1 | 54.47
22 | O=S(=O)(C1CC1)N1CCC2(CN(c3ncccn3)C2)C1 | -12.25

Row | Structure (SMILES) | INHIBITION [%]
23 | Cc1nc(CN2CCC3(CCN(C(=O)c4ccoc4C)CC3)C2)cs1 | -13.88
24 | C[C@@H]1CN(C2CCN(c3ccccc3F)CC2)C[C@]1(C)O | 43.44
25 | CN(C)CCN1CC(C(=O)N2CCC(c3cc(=O)[nH]cn3)CC2)CC1=O (stereo unspecified) | 47.64
26 | COCCNC(=O)[C@H]1CC[C@@H]2[C@@H](CCN2c2ncc(F)cn2)O1 | 31.65
27 | Cc1ccc(CCNC(=O)Cn2nc(C)n(Cc3ccccc3)c2=O)s1 | -8.8
28 | CCCC(=O)N1CCC(c2nn(C)c(=O)n2-c2ccccc2)CC1 | 60.64
29 | CCn1ccnc1CN1CCN(Cc2cccc(C#N)c2)CC1 | -49.45
30 | Cc1ccccc1-c1cc(NC(=O)NC2CCC(O)CC2)n(CCO)n1 (stereo unspecified) | 14.82
31 | CCc1nc(C2CCCN(C(=O)c3ccc(OC)cc3)C2)no1 (stereo unspecified) | 48.43
32 | Cc1ncsc1CCN(C)C(=O)CN1CCOC1=O | 29.13
33 | Cc1ncc(CNCC(=O)NCC(F)(F)F)n1-c1ccccc1 | 48.21
34 | COc1ccccc1CN(Cc1cccnc1)Cc1nccs1 | 32.97
35 | NCC1(c2cccc(C(F)(F)F)c2)CCCC1 | 23.45
36 | CN1CCN(C2COC3(CCN(c4ccc(C#N)cc4)CC3)C2)CC1 (stereo unspecified) | 54.5
37 | Cc1nnc(CSCc2ccc(OCC(F)(F)F)nc2)o1 | 8.78
38 | CC(C)OCCSc1nnnn1C1CCOCC1 | 17.37
39 | CNc1cccc(C2CCN(C(C)=O)CC2)n1 | 28.4
40 | COc1ccc(CCN2CCCC(CN(C)Cc3ccc(C)o3)C2)cc1 (stereo unspecified) | 54.59
41 | O=C(COc1cc(Cl)cc(Cl)c1)NCc1nncn1C1CC1 | -13.8
42 | c1cc(-c2nn3c(CN4CCOCC4)nnc3s2)ccn1 | 2.88
43 | C[C@H]1CN2C[C@H](O)CC2CN1Cc1ccc2nccnc2c1 (stereo partly specified) | -36.08
44 | Cc1cnc(C)c(N2CC[C@H](N3CCOCC3)[C@H](CCCO)C2)n1 | 37.87

Row | Structure (SMILES) | INHIBITION [%]
45 | OC(COCc1ccccc1)CSc1nnc2ccccn12 (stereo unspecified) | 2.9
46 | Cn1cc(CC2CC(=O)N(Cc3ccc(Cl)cc3)C2=O)cn1 (stereo unspecified) | 29.4
47 | CS(=O)(=O)c1cnc(N2CCCC2)nc1C1CCN(C(=O)C2CC2)CC1 | -44.33
48 | CC(c1cccc(O)c1)N(C)S(=O)(=O)c1cccnc1 (stereo unspecified) | -18.09
49 | COCC1CN(C(=O)c2ccoc2)Cc2cnn(CC3CCOCC3)c21 (stereo unspecified) | -14.61
50 | CC(C)COCCCNC(=O)c1cccnc1N1CCOCC1 | -32.12
51 | CC(C)CNc1cc(-c2c[nH]nc2C2CCN(C(=O)C3CC3)C2)ccn1 (stereo unspecified) | 13.98
52 | N#CCc1cccc(C(=O)N2CCN(CC(O)c3ccccc3)CC2)c1 (stereo unspecified) | 29.42
53 | O=C(c1cccc(=O)[nH]1)N(Cc1ccsc1)CC1CCCO1 (stereo unspecified) | -2.31
54 | CNC(=O)CN1CCOCC2(CN(CCC(F)(F)F)CCO2)C1 (stereo unspecified) | 53.46
55 | CC(C)N(CCO)C(=O)C1CCC(=O)N(CCc2ccc(Cl)cc2)C1 (stereo unspecified) | 17.2
56 | CCc1nc(C2CCCN(C(=O)c3ccc4[nH]cnc4c3)C2)no1 (stereo unspecified) | 52.52
57 | CC(C)(C)n1ncc(NCCc2ccccc2C(F)(F)F)c(Cl)c1=O | -59.58
58 | Cc1cc(CN2CCN(C(=O)NCc3ccco3)CC2)no1 | -24.5
59 | Cc1ccc(CN2CCS(=O)(=O)C(C)(C)C2)cc1C | -38.39
60 | COC(=O)CC1CSCCN1C(=O)CCc1c(C)nn(C)c1C (stereo unspecified) | 26.7
61 | CCCc1nc(C(=O)NCCN2CCC(c3ccccc3C)C2)cs1 (stereo unspecified) | 6.88
62 | Cc1nc(C)n(CC2CCCCN2Cc2cn3ccccc3n2)n1 (stereo unspecified) | -0.05
63 | c1ccc(-n2nnnc2NCc2ccc3c(c2)OCO3)cc1 | -26.04
64 | O=C(C1CC1)N1CCC2(CC1)OCCO2 | 56.99
65 | COc1ccc(C(=O)N2CCCCC2c2ccccn2)c(OC)n1 (stereo unspecified) | 21.05
66 | O=C(Cc1cnc(-c2c(Cl)cccc2Cl)s1)N1CCC2(CC1)OCCO2 | -6.29

Row | Structure (SMILES) | INHIBITION [%]
67 | CS(=O)(=O)NCC1CCCN(C(=O)Nc2cccc3ccccc23)C1 (stereo unspecified) | 58.93
68 | CC(C)c1nc(C2CCCN(C(=O)CCn3ccccc3=O)C2)no1 (stereo unspecified) | 29.59
69 | CN(C)C(C(=O)NCC1(C)COC1)c1cccc(F)c1 (stereo unspecified) | -15.77
70 | CC(C(=O)NCc1ccnc(N2CCOCC2)c1)n1cccn1 (stereo unspecified) | -7.02
71 | Cc1cc(CN(C)C(=O)C2CC(c3cccc(F)c3)=NO2)no1 (stereo unspecified) | -30.08
72 | COc1ccc(CN2CCC3(CC(=O)N(c4cccc(F)c4)C3)C2)cc1 (stereo unspecified) | 40.4
73 | COCCn1cnc(-c2cc(C(=O)NC(C)C)c3ccccn23)c1 | 1.48
74 | OCCC[C@@H]1CN(c2ncc(Cl)cc2Cl)CC[C@@H]1N1CCOCC1 | -69.21
75 | N#Cc1ccc(CS(=O)(=O)NC(=O)c2ccc3c(c2)COC3)cc1 | -14.32
76 | CCc1nc(-c2ccc(NC(=O)N3CCOCC3)cc2)no1 | -52.23
77 | CCCNc1cc(-c2c[nH]nc2C2CCN(C(=O)C3CCC3)C2)ccn1 (stereo unspecified) | 87.38
78 | CCNc1cc2c(nn1)CCN(C(=O)c1cccc3c1OCO3)C2 | 1.63
79 | COC(=O)c1ccc(C2CC(=O)Nc3c2cnn3C)cc1 (stereo unspecified) | 13.95
80 | COc1c(C2CCCN2C(=O)c2ccnc(N(C)C)c2)c(C)nn1C (stereo unspecified) | 30.91
81 | CN(C)Cc1nn(C)c2c1CCN(C(=O)CC1CC1)C2 | -1.31
82 | OC1CCN(Cc2c(-c3ccco3)[nH]c3ncccc23)CC1 | 8.09
83 | Cn1cnnc1C1CCCN(C(=O)NCc2cc[nH]n2)C1 (stereo unspecified) | 28.65
84 | CCN1CC2(CCNCC2)COc2ccccc2S1(=O)=O | 3
85 | CC(OCC(F)(F)F)C(=O)NCCN(C)C (stereo unspecified) | -6.73
86 | CCN(C(=O)NCCc1ccccc1Cl)C(C)CS(C)(=O)=O (stereo unspecified) | 34.46
87 | OC1(CNC2CCN(Cc3ccncc3)CC2)CCc2ccccc21 (stereo unspecified) | -49.57
88 | CN(Cc1ccncc1)CC(c1cccs1)N1CCOCC1 (stereo unspecified) | -10.66

Row | Structure (SMILES) | INHIBITION [%]
89 | CCNC(=O)C1CCN(Cc2ccccc2OCC(F)(F)F)CC1 | 8.59
90 | CC(C)C(=O)NCCNC(=O)C(C)OCC(F)(F)F (stereo unspecified) | 57.76
91 | CCc1nc(N2CCCC(O)(CO)CC2)ncc1C (stereo unspecified) | 32.1
92 | COCCSCC(=O)NCc1ccc(N(C)C)nc1 | 1.8
93 | COc1ccc(CN2CCC=C(C(C)NC(C)=O)C2)cc1 (stereo unspecified) | 60.13
94 | Cc1nn(C)c(N2CCOCC2)c1CNC1CCN(C2CC2)CC1 | 24.65
95 | CNC(=O)N1C[C@@H]2C[C@H](C(=O)Nc3ccccc3)[C@H](C1)O2 | 6.57
96 | CN(C)c1ccc(CCNC(=O)NCc2ccc(N(C)C)nc2)cc1 | -18.67
97 | Nc1ccc(C(=O)N2CCCC(C(=O)CCc3ccccc3)C2)cn1 (stereo unspecified) | -62.48
98 | CN(Cc1cccnc1)CC1CN(C(=O)C2CC2)Cc2nccn2C1 (stereo unspecified) | 6.8
99 | Clc1ccccc1C1(c2ccnc(-c3ccncc3)n2)CCNCC1 | -14.84
100 | COc1ncc(CN2C[C@@H]3CC[C@@](O)(c4ccc(C)cn4)[C@@H]3C2)cn1 | -2.21
101 | N#Cc1cccc(N2CC3(CCN(C(=O)c4ccncc4)C3)CC2=O)c1 (stereo unspecified) | 53.77
102 | O=C(c1ccc[nH]1)N1CCOCC2(C1)CN(c1ccccc1)C(=O)CO2 (stereo unspecified) | -15.09
103 | COc1cc(C(=O)N(C2CC2)C2CC(=O)NC2=O)ccc1C (stereo unspecified) | 11.18
104 | COCc1cnc2n1CCN(C1CCCC1)C2C (stereo unspecified) | 0.42
105 | Cc1cnccc1CN(C)Cc1c[nH]nc1-c1ccc(F)cc1F | 51.39
106 | CN(CCc1ccccc1)Cc1cc(C(=O)N2CCN(C)C(=O)C2)no1 | -64.43
